# VLA-4 inh – inhibition in a human VLA-4 binding assay | P13612 | VLA-4 expressing cells, ligand binding flow cytometry | inhibition, % (about 7 µM as worked out from the volumes in the protocol) | actives 0.2% (n = 330,000) | AID 2557; in the data active = inhibition above about 50%
# AHR activator – activators of human aryl hydrocarbon receptor | AID 2796 | activation, % at 5 µM | P35869 | actives 2.5% (n = 320,000) | AHR-responsive luciferase reporter cells, luminescence; in the data active = activation above about 47%;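 also: 0% = vehicle wells and 100% = reference agonist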
# Bfl-1 A1 inh – inhibitors of the anti-apoptotic protein A1, read as caspase activation. MEF A1-2A-BIM cells, Caspase-Glo 3/7 luminescence, 3 h; percent of clofoctol response, vehicle zero. actives 0.066% (n = 330,000). caspase activation, % (concentration not given with the values);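 active = over half of replicate activation scores above 10%, or exactly half above 10 with the replicate mean above 10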
# Efflux pump mplx – blocks antifungal efflux pumps in multiplex yeast assay; inhibition, % at 10 µM; actives 0.44% (n = 330,000); S. cerevisiae Candida pump triplex, Nile Red efflux;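 active = plate passing quality check with inhibition over a set limit, or well fluorescence over plate mean plus 4 SD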;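 also: Nile Red retained in pooled yeast measured as flow cytometry median fluorescence; 0% = buffer negative control and 100% = Enniatin B positive control; higher means more Nile Red kept so more efflux inhibition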
# Mot1-301 SUMO – blocks SUMOylation pathway, rescuing yeast Mot1-301 growth | actives 1% (n = 320,000) | S. cerevisiae Mot1-301 growth rescue, ATP luminescence, 38.5C; percent above DMSO median, 100 means doubled | growth rescue, % at 18.8 µM | AID 2716;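 active = every valid replicate shows activation above 250% relative to neutral control wells; inactive = the rest, any valid replicate at or below 250%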;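 also: OY570 slx delta 5 strain wells were the positive control but not used for scaling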
# ALR H2O2 inh – blocks human ALR sulfhydryl oxidase activity | AID 485317 | inhibition, % (concentration not given with the values) | actives 3.8% (n = 290,000) | purified ALR, DTT oxidation, H2O2 HRP-luminol luminescence;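 active = mean replicate inhibition above about 79%, with every replicate also reaching it, limit read from the data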
# Target sequence (P55789 whole entry, looked up): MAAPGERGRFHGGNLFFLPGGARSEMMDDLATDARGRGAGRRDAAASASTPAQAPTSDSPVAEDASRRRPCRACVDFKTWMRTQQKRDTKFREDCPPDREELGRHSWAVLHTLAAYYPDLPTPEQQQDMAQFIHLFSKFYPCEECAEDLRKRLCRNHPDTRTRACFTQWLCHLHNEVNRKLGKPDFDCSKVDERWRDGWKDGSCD
# Starred values were filed as active, the others as inactive; / = not tested or not shown. Compounds with a hit are over-represented: about 7.2% of the library has one in this group of screens.
SMILES,VLA-4 inh,AHR activator,Bfl-1 A1 inh,Efflux pump mplx,Mot1-301 SUMO,ALR H2O2 inh
Cc1cccc(NCc2cc(Cl)ccc2O)n1,15,-2,0,0,-9,40
COc1cccc(-c2nc(CS(=O)CC(=O)NCCc3ccccc3)c(C)o2)c1 (stereo not given),6,7,0,0,-23,99*
Cc1cccc(-c2c3c(=O)n(C)c(=O)n(C)c3cn2-c2ccc(O)cc2)c1,3,-1,1,0,1,95*
O=C1OC(/C(=C\Nc2ccc(F)cc2F)[N+](=O)[O-])c2ccccc21 (stereo not given),9,0,1,0,304*,97*
CCc1n[nH]c(=S)n1/N=C/c1cc(Br)c(OC)cc1OC,-4,76*,0,0,2,0
CCC(Sc1nc2c(c(=O)[nH]1)CCC2)C(=O)Nc1cccc(OC)c1 (stereo not given),4,0,-1,-1,1,-5
O=C(CSc1nnc(CNC(=O)c2c(F)cccc2Cl)o1)NCc1ccc2c(c1)OCO2,3,8,0,0,-8,-13
Cc1cc2occ(CC(=O)NC3(C)CCS(=O)(=O)C3)c2cc1C (stereo not given),3,0,0,0,-4,-1
COc1ccccc1OCC(=O)Nc1cc(C)ccc1NC(=O)c1ccco1,-4,31,0,0,14,1
CN(C)S(=O)(=O)c1cc(NC(=O)CSc2ncc(C(F)(F)F)cc2Cl)ccc1Cl,13,-3,1,1,18,-5
COc1cc(OC)cc(C(=O)NC(=S)NCc2ccco2)c1,-25,64*,1,0,-12,0
CCOc1cc(N2CCOCC2)c(OCC)cc1NC(=O)c1ccc(-n2ccnc2)c([N+](=O)[O-])c1,6,3,1,0,50,/
COC1=C/C(=C/c2c(N)n3nc(CC(=O)N4CCCCC4)sc3nc2=O)C=CC1=O,-3,5,-1,0,-14,100*
COc1ccc(-c2[nH]ncc2CN2CCCOc3c(cccc3OC)C2)c(OC)c1,-4,22,0,0,-1,4
CCn1cc(C(=O)N[C@@H](CCSC)C(=O)NCCOC)c(=O)c2cc3c(cc21)OCO3,8,5,0,0,-7,2
OCC[C@H]1C[C@H](O)[C@@H](O)[C@@]2(CCCc3ccccc3O2)O1,6,2,0,0,-1,59
O=c1oc2cc(Br)ccc2n1CSC1=NCCS1,-2,15,0,0,28,99*
CC1(C)Cc2c(cnn2-c2cccc(F)c2)C(NC(=O)c2ccc(=O)[nH]n2)C1 (stereo not given),-97,1,0,0,14,92*
COc1ccc(NC(=O)CSc2nc(C)cs2)c(OC)c1,-4,3,2,0,-13,-8
Nc1cc2ccncc2c2ccccc12,11,45,0,1,34,98*
S=c1nc(-c2ccc(Cl)cc2)[nH][nH]1,14,9,0,0,-1,/
O=C(NCc1cccc(Br)c1)C1CC2Cn3c(nc4ccccc43)C2N1c1ccccc1 (stereo not given),-7,2,0,0,-12,77*
Cc1ccc(NC2CCCN(C(=O)c3cnsn3)C2)cc1C (stereo not given),12,33,0,0,4,99*
COc1ccccc1C(=O)NC(CCSC)C(=O)OC(C)C(=O)NC1CC1 (stereo not given),-7,-2,0,0,/,/
COc1cc2ccccc2cc1C(=O)Nc1cc(C)ccn1,1,56*,1,0,-2,2
Cc1nnc(Sc2nc3ccccc3o2)c2ccccc12,-1,10,0,0,-23,97*
COc1cccc(-c2nc(CS(=O)(=O)CC(=O)NCc3ccc4c(c3)OCO4)c(C)o2)c1,4,4,-1,0,-3,95*
CCCN=C(Nc1ccc(Cl)cc1)c1cccnc1,-14,118*,1,0,286,-5
CCCCCCCNc1cccc(C)c1,-15,-3,1,0,150,-6
CCn1nc(C)cc1C(=O)N1CCc2c([nH]c3ccccc23)C1c1cc(F)ccc1F (stereo not given),-7,15,-2,0,479*,-24

# Screening data: PubChem, several laboratories
